Source: PubChem BioAssay AID1159580 (chemical genetic matrix, 2015)
Screen size: about 5,500 compounds; about 2,000 (36%) were called active. Inconclusive results (about 18%) are left out. No stated cut-off is given here; in the data, active means normalized growth mostly below about 0.91 (no sharp cut-off); inconclusive means no clear call, values can overlap the other calls; inactive means mostly above about 0.92. The list shows a part of the results.

Assay: chemical genetic growth profiling, strain panel (AID 1159580);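 further: tested at 20 µM; growth read once vehicle control cultures reached saturation at 30 °C; 1 = growth at the plate median or of vehicle wells; lower values mean less growth of the strain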
Details: S. cerevisiae deletion strains, growth OD

Measured: normalized growth

O=c1c(O)c(-c2ccc(O)cc2)oc2ccccc12
inactive: locus YBR171W, strain sec66, hits give low values 0.903 | locus YCR088W, strain abp1, hits give low values 0.962 | locus YDL005C, strain med2, hits give low values 0.965 | locus YDL040C, strain nat1, hits give low values 0.934 | locus YDR001C, strain nth1, hits give low values 0.936 | locus YGL167C, strain pmr1, hits give low values 0.921 | locus YGL227W, strain vid30, hits give low values 0.962 | locus YHR079C, strain IRE1, hits give low values 0.855 | locus YJL092W, strain hpr5, hits give low values 0.922 | locus YJL115W, strain asf1, hits give low values 0.971 | locus YJL154C, strain vps35, hits give low values 0.931 | locus YJR066W, strain TOR1, hits give low values 0.842 | locus YKR026C, strain gcn3, hits give low values 0.945 | locus YKR091W, strain srl3, hits give low values 0.937 | locus YLR357W, strain rsc2, hits give low values 0.9 | locus YMR125W, strain sto1, hits give low values 0.972 | locus YMR129W, hits give low values 0.932 | locus YNL183C, strain NPR1, hits give low values 0.838 | locus YNL322C, strain KRE1 (second series), hits give low values 0.909 | locus YNR049C, strain mso1, hits give low values 0.919
active: locus YAL021C, strain ccr4, hits give low values 0.576 | locus YAL026C, strain drs2, hits give low values 0.707 | locus YAL030W, strain snc1, hits give low values 0.809 | locus YBL061C, strain skt5, hits give low values 0.714 | locus YBR009C, strain hhf1, hits give low values 0.7 | locus YBR023C, strain chs3, hits give low values 0.643 | locus YBR231C, strain swc5, hits give low values 0.794 | locus YBR279W, strain paf1, hits give low values 0.749 | locus YCL011C, strain gbp2, hits give low values 0.762 | locus YCL016C, strain dcc1, hits give low values 0.849 | locus YCL061C, strain MRC1, hits give low values 0.904 | locus YCL069W, strain vba3, hits give low values 0.816 | locus YDR069C, strain doa4, hits give low values 0.56 | locus YDR137W, strain rgp1, hits give low values 0.397 | locus YDR159W, strain sac3, hits give low values 0.792 | locus YDR195W, strain ref2 1.34 [resistant] | locus YDR297W, strain sur2, hits give low values 0.82 | locus YDR334W, strain swr1, hits give low values 0.831 | locus YDR335W, strain msn5, hits give low values 0.789 | locus YDR392W, strain spt3, hits give low values 0.284 | locus YEL003W, strain gim4, hits give low values 0.79 | locus YEL037C, strain rad23, hits give low values 0.853 | locus YEL061C, strain CIN8 (second series), hits give low values 0.885 | locus YER015W, strain faa2, hits give low values 0.615 | locus YER016W, strain bim1, hits give low values 0.863 | locus YER111C, strain swi4, hits give low values 0.745 | locus YER155C, strain BEM2 (second series), hits give low values 0.489 | locus YFR010W, strain ubp6, hits give low values 0.84 | locus YGL173C, strain kem1, hits give low values 0.499 | locus YGL240W, strain doc1, hits give low values 0.855 | locus YGL253W, strain hxk2, hits give low values 0.63 | locus YHR013C, strain ard1, hits give low values 0.506 | locus YHR027C, strain rpn1, hits give low values 0.546 | locus YHR030C, strain SLT2, hits give low values 0.847 | locus YHR142W, strain chs7, hits give low values 0.495 | locus YJL095W, strain BCK1 (second series), hits give low values 0.731 | locus YJL095W, strain BCK1, hits give low values 0.833 | locus YJL129C, strain trk1, hits give low values 0.717 | locus YJL164C, strain tpk1, hits give low values 0.564 | locus YJL166W, strain qcr8, hits give low values 0.538 | locus YJL187C, strain SWE1, hits give low values 0.725 | locus YKL160W, strain elf1, hits give low values 0.713 | locus YLL001W, strain dnm1, hits give low values 0.777 | locus YLL026W, hits give low values 0.809 | locus YLL041C, strain sdh2, hits give low values 0.91 | locus YLR027C, strain aat2, hits give low values 0.695 | locus YLR113W, strain HOG1, hits give low values 0.719 | locus YLR221C, strain rsa3, hits give low values 0.697 | locus YLR258W, strain gsy2, hits give low values 0.766 | locus YLR262C, strain YPT6 (second series), hits give low values 0.369 | locus YLR320W, strain mms22, hits give low values 0.426 | locus YLR342W, strain FKS1, hits give low values 0.757 | locus YLR370C, strain arc18, hits give low values 0.781 | locus YLR384C, strain iki3, hits give low values 0.905 | locus YML120C, strain ndi1, hits give low values 0.669 | locus YMR058W, strain fet3, hits give low values 0.179 | locus YMR205C, strain PFK2, hits give low values 0.56 | locus YMR231W, strain pep5, hits give low values 0.545 | locus YNL071W, strain lat1, hits give low values 0.471 | locus YNL209W, strain ssb2, hits give low values 0.458 | locus YNL248C, strain rpa49, hits give low values 0.837 | locus YOR001W, strain rrp6, hits give low values 0.695 | locus YOR070C, strain gyp1, hits give low values 0.666 | locus YOR080W, strain dia2, hits give low values 0.861 | locus YOR083W, strain WHI5, hits give low values 0.664 | locus YOR106W, strain vam3, hits give low values 0.319 | locus YOR231W, strain MKK1, hits give low values 0.847 | locus YOR265W, strain rbl2, hits give low values 0.816 | locus YOR270C, strain vph1, hits give low values 0.328 | locus YOR290C, strain snf2, hits give low values 0.641 | locus YPL051W, strain arl3, hits give low values 0.441 | locus YPL078C, strain atp4, hits give low values 0.651 | locus YPL106C, strain sse1, hits give low values 0.843 | locus YPL240C, strain hsp82, hits give low values 0.869 | locus YPL256C, strain CLN2, hits give low values 0.816
